Measured values as given in PubChem BioAssay (Tox21).
Where “and” joins values, the source holds several entries; their conditions need not be identical. Equal values may be shown once. Inconclusive results are not listed. Calls of active or inactive are those of the source. Calls come from the whole dose curve; as a rule, active = well fitted curve in the direction sought with a large enough effect in the repeat runs; inconclusive = weak or mixed curves; inactive = no such curve, though single readings can be large; an effect the other way counts as inactive or inconclusive.

Assays:
[1] = Caspase-3/7 induction in HepG2 cells by small molecules, qHTS assay (AID 1346978); note: nearly all actives have a fitted effect of over 15% in size
In short: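 Wild-type HepG2 cells, 2,000/well, settled 5 hr at 37 C and 5% CO2, then compound-treated for 17 hr; caspase-3/7 activity read by luminescent Caspase-Glo 3/7 after 30 min at room temperature.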

[2] = Caspase-3/7 induction in CHO-K1 cells by small molecules, qHTS cell viability counter screen (AID 1346979); note: nearly all actives have a fitted effect of over 35% in size; note: potency is the fitted concentration of half-maximal effect
In short: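 Cytotoxicity counter screen: CellTiter-Fluor added to compound-treated wild-type CHO-K1 cells at 16 h (37C, 5% CO2), fluorescence measured 1 h later; same wells as caspase-3/7 measurement.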

[3] = Caspase-3/7 induction in CHO-K1 cells by small molecules, qHTS assay (AID 1346980); note: nearly all actives have a fitted effect of over 15% in size
In short: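 Wild-type CHO-K1 cells exposed to compounds for 17hr at 37 C, 5% CO2. Caspase-3/7 activity then measured by Caspase-Glo 3/7 luminescence after 30min at room temperature.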

[4] = Caspase-3/7 induction in HepG2 cells by small molecules, qHTS cell viability counter screen (AID 1346981); note: nearly all actives have a fitted effect of over 30% in size; note: potency is the fitted concentration of half-maximal effect; for activity change, negative = cytotoxicity: series mostly up to about 92 µM
In short: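 Wild-type HepG2 cells (2,000/well) were allowed to settle for 5 hr at 37 C, 5% CO2, then dosed with compounds in DMSO by pin transfer. After 16 hr at 37 C, CellTiter-Fluor was added and fluorescence read 1 hr later.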

[5] = target: Nuclear receptor subfamily 1 group I member 2 (Homo sapiens) (UniProt O75469); assay: Human pregnane X receptor (PXR) small molecule agonists, qHTS assay (AID 1346982); note: nearly all actives have a fitted effect of over 35% in size; note: potency is the fitted concentration of half-maximal effect
Sequence of Nuclear receptor subfamily 1 group I member 2 (Homo sapiens) (O75469 whole entry, looked up): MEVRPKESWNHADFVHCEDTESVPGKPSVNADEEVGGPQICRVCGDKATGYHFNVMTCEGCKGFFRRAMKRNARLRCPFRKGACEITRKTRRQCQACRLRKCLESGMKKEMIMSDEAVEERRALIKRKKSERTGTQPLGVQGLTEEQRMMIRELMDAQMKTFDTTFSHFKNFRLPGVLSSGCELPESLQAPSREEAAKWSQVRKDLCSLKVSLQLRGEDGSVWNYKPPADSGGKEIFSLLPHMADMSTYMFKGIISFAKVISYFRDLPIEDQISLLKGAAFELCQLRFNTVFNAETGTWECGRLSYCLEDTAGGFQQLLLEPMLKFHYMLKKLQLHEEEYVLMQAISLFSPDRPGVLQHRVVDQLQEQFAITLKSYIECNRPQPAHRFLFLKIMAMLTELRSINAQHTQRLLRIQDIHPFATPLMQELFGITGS
In short: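 PXR-Luc HepG2 cells (CYP3A4 promoter-driven luciferase) were seeded in medium with 5% charcoal-stripped FBS, left 5 hr at 37 C, then exposed to compounds in DMSO for 24 hr. Luminescence was read after ONE-Glo addition.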

[6] = target: Cytochrome P450 2D6 (Homo sapiens) (UniProt P10635); assay: Cytochrome P450 Family 2 Subfamily D Member 6 (CYP2D6) small molecule antagonists: luciferase reporter qHTS assay (AID 1671196); note: nearly all actives have a fitted effect of over 50% in size; note: potency is the fitted concentration of half-maximal effect; for activity change, negative = inhibition: series mostly up to about 120 µM
Sequence of Cytochrome P450 2D6 (Homo sapiens) (P10635 whole entry, looked up): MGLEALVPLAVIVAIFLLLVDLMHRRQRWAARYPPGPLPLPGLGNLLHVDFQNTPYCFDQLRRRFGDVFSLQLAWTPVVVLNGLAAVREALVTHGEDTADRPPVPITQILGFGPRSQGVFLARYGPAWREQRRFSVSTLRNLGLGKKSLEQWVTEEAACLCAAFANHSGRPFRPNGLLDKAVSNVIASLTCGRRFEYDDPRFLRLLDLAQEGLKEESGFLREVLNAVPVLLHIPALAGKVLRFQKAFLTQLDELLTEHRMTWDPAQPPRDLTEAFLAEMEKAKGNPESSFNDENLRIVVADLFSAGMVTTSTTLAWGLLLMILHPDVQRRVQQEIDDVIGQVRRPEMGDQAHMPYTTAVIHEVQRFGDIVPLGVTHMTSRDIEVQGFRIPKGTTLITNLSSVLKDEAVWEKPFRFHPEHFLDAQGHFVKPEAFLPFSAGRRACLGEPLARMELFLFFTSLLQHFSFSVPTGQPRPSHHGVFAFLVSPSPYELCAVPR
In short: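 CYP2D6 enzyme–substrate mix was held with compound for 10 min at room temperature, then NADPH regeneration solution was added and the reaction ran 1 h at room temperature. Luciferin product was detected by luminescence after 20 min with detection reagent.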

[7] = target: Cytochrome P450 2C9 (Homo sapiens) (UniProt P11712); assay: Cytochrome P450 Family 2 Subfamily C Member 9 (CYP2C9) small molecule antagonists: luciferase reporter qHTS assay (AID 1671198); note: nearly all actives have a fitted effect of over 50% in size; note: potency is the fitted concentration of half-maximal effect; for activity change, negative = inhibition: series mostly up to about 120 µM
Sequence of Cytochrome P450 2C9 (Homo sapiens) (P11712 whole entry, looked up): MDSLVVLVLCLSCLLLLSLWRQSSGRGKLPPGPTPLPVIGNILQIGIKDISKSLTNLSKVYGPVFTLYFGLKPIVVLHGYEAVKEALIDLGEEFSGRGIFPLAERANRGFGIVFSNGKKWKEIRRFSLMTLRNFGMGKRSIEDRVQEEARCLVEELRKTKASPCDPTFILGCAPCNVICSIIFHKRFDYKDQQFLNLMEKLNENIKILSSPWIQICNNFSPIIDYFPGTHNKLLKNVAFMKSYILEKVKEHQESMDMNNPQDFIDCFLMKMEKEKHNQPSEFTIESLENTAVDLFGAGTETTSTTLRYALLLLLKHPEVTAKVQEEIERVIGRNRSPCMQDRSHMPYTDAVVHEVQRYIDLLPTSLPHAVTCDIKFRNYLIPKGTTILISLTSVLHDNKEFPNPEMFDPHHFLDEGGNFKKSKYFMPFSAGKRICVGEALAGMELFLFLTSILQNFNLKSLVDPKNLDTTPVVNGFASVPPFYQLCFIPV
In short: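 P450-Glo proluciferin substrate with CYP2C9 enzyme; 10 min RT preincubation, then NADPH regeneration 1 h at 37C; luciferin detection reagent 20 min RT, luminescence in relative luminescence units.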

[8] = target: Cytochrome P450 1A2 (Homo sapiens) (UniProt P05177); assay: Cytochrome P450 Family 1 Subfamily A Member 2 (CYP1A2) small molecule antagonists: luciferase reporter qHTS assay (AID 1671199); note: nearly all actives have a fitted effect of over 50% in size; note: potency is the fitted concentration of half-maximal effect; for activity change, negative = inhibition: series mostly up to about 120 µM
Sequence of Cytochrome P450 1A2 (Homo sapiens) (P05177 whole entry, looked up): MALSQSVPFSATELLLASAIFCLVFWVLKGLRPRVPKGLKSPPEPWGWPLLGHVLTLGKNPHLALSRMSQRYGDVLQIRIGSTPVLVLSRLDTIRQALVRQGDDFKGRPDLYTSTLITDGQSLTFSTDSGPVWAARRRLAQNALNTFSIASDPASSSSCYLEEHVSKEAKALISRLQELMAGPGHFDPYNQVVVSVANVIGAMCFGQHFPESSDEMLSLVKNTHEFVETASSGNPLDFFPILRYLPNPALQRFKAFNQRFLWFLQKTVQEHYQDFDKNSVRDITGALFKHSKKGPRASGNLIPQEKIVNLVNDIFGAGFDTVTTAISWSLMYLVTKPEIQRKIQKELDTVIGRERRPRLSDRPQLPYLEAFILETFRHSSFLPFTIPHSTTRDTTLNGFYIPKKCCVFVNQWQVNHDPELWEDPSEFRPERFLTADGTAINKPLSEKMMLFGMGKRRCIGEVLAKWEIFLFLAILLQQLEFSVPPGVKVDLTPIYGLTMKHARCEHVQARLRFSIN
In short: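 Human CYP1A2 activity measured with a P450-Glo proluciferin substrate; compounds in DMSO preincubated 10 min at room temperature with enzyme-substrate mix, then NADPH regeneration system added for 1 h. Luciferin detection reagent, 20 min, luminescence read.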

[9] = target: Voltage-gated inwardly rectifying potassium channel KCNH2 (Homo sapiens) (UniProt Q12809); assay: Human Ether-a-go-go-Related Gene (hERG) channel small molecule antagonists: fluorescence cell-based qHTS assay (AID 1671200); note: series mostly up to about 77 µM; nearly all actives have a fitted effect of over 50% in size
Sequence of Voltage-gated inwardly rectifying potassium channel KCNH2 (Homo sapiens) (Q12809 whole entry, looked up): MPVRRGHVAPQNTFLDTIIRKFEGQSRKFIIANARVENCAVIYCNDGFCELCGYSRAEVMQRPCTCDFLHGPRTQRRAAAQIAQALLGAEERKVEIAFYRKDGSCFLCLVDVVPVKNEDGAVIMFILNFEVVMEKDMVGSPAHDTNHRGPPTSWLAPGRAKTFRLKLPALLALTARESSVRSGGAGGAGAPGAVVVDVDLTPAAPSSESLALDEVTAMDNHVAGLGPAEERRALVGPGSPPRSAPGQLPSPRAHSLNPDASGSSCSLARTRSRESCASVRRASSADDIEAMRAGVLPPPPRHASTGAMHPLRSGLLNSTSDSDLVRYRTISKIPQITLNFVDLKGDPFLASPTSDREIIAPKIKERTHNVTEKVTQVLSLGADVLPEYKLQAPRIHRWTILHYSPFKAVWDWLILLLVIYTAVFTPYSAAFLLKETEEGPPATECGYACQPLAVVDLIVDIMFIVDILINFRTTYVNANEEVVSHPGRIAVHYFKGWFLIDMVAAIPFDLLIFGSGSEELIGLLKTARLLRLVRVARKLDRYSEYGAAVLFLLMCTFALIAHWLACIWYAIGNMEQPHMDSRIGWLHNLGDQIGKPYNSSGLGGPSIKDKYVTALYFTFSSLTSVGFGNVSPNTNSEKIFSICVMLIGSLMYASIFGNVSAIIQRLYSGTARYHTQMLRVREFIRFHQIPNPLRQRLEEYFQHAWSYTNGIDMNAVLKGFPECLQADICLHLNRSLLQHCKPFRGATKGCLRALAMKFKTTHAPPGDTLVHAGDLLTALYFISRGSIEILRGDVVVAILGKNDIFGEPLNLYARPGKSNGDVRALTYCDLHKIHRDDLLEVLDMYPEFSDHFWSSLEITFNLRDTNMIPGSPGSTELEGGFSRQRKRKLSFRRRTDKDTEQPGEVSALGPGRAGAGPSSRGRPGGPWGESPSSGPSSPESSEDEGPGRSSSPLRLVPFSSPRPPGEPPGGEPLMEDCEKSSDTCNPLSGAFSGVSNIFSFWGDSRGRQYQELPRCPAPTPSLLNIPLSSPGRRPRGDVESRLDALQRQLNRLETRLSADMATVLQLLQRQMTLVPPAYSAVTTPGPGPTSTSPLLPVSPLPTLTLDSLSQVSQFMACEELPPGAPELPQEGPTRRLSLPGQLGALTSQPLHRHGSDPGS
In short: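 Thallium flux as potassium surrogate: FluxOR II dye loaded 1 h at room temperature into hERG-expressing U2OS cells, then stimulus buffer added after 10 min. Kinetic 480 nm excitation/540 nm emission read, 2 min.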

[10] = target: Cytochrome P450 3A4 (Homo sapiens) (UniProt P08684); assay: Cytochrome P450 Family 3 Subfamily A Member 4 (CYP3A4) small molecule antagonists: luciferase reporter qHTS assay (AID 1671201); note: nearly all actives have a fitted effect of over 50% in size; note: potency is the fitted concentration of half-maximal effect; for activity change, negative = inhibition: series mostly up to about 120 µM
Sequence of Cytochrome P450 3A4 (Homo sapiens) (P08684 whole entry, looked up): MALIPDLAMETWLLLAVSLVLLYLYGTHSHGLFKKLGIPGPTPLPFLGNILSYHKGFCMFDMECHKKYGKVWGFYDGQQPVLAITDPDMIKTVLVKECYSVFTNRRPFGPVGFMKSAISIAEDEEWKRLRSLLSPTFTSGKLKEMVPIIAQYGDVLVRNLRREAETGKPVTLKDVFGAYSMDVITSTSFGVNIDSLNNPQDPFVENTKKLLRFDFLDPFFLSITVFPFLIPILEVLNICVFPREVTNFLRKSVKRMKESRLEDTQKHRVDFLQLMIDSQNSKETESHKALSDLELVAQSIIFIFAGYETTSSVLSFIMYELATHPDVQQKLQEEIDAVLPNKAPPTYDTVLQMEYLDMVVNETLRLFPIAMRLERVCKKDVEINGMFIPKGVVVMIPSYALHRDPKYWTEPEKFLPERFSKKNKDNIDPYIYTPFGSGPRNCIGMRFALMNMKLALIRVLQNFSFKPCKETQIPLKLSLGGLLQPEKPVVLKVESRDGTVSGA
In short: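 Recombinant human CYP3A4 converts a proluciferin substrate to luciferin over 1 h at room temperature after NADPH regeneration solution is added (compound preincubated 10 min); detection reagent stops reaction, luminescence read 20 min later as relative units.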

[11] = target: Cytochrome P450 2C19 (Homo sapiens) (UniProt P33261); assay: Cytochrome P450 Family 2 Subfamily C Member 19 (CYP2C19) small molecule antagonists: luciferase reporter qHTS assay (AID 1671197); note: nearly all actives have a fitted effect of over 65% in size; note: potency is the fitted concentration of half-maximal effect; for activity change, negative = inhibition: series mostly up to about 120 µM
Sequence of Cytochrome P450 2C19 (Homo sapiens) (P33261 whole entry, looked up): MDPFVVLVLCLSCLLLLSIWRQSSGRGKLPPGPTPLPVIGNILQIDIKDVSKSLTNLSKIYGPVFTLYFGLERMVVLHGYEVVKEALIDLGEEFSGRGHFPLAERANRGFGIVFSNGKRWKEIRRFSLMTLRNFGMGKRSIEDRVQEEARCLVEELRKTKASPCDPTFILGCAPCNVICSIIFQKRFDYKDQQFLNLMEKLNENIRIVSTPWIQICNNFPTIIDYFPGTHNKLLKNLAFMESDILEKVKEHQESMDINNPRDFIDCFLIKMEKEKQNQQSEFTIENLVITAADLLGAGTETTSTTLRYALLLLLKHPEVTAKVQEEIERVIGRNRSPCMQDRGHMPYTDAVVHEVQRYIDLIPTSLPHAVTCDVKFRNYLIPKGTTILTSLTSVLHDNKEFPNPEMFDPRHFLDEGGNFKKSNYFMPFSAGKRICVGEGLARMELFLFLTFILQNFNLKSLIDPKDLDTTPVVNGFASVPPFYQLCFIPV
In short: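 P450-Glo CYP2C19 screening system; proluciferin substrate; DMSO compound stocks; 10 min RT preincubation; NADPH regeneration, 1 h at 37C; luciferin detection reagent, 20 min RT; luminescence as RLU.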

[12] = target: Nuclear receptor subfamily 1 group I member 2 (Rattus norvegicus) (UniProt Q9R1A7); assay: Rat pregnane X receptor (rPXR) activation by small molecules, qHTS assay (AID 1346983); details: rPXR luciferase reporter cells, One-Glo luminescence, 24 h; max activation: stronger effect = higher value; note: nearly all actives have a fitted effect of over 20% in size
Sequence of Nuclear receptor subfamily 1 group I member 2 (Rattus norvegicus) (Q9R1A7 whole entry, looked up): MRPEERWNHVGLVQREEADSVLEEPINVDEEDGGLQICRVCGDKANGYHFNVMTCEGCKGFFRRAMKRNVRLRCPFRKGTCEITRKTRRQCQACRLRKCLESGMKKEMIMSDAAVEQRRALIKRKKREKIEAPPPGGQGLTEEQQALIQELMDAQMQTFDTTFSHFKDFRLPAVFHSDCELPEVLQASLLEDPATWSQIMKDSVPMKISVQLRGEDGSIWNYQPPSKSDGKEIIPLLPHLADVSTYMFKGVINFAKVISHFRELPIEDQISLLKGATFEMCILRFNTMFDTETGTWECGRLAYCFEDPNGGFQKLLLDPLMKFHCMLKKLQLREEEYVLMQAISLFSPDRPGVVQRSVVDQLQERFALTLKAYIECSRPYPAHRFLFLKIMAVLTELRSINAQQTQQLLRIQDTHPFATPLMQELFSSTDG
In short: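 Cell-based rPXR activation assay: rPXR cells, 2,000 per well, rested 5hr at 37 C, then exposed to compounds in DMSO for 24 hr at 37 C. Luciferase activity read by One-Glo luminescence after 30 min at room temperature.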

[13] = target: Nuclear receptor subfamily 1 group I member 2 (Homo sapiens) (UniProt O75469); assay: CYP3A4 induction through human pregnane X receptor (PXR) by small molecules, qHTS assay (AID 1346984); note: nearly all actives have a fitted effect of over 40% in size
In short: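 DPX-2 cells (HepG2 co-transfected with PXR and CYP3A4 promoter-luciferase) treated with compounds 24 h at 37C; luciferin-IPA CYP3A4 substrate 3uM final added for 3 h, then One-Glo; luminescence read. qHTS format.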

[14] = target: Nuclear receptor subfamily 1 group I member 2 (Homo sapiens) (UniProt O75469); assay: Human pregnane X receptor (PXR) activation by small molecules, qHTS assay (AID 1346985); note: nearly all actives have a fitted effect of over 40% in size
In short: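 DPX-2 cells (HepG2 co-transfected with a PXR response element and a CYP3A4-promoter luciferase construct) were seeded at 2,000 per well, rested 5 hr at 37C, then exposed to DMSO-dissolved compounds for 24 hr. Activation was read as luciferase luminescence.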
% is set by controls: 0 for no effect and ±100 for the full control effect.

COc1ccc(OC)c(OC)c1
active: Potency [7] 22.4 µM | Potency [8] 39.9 µM
inactive: outcome [1] | Potency [2] | Potency [3] | Potency [4] | Potency [5] | Potency [6] | Potency [9] | Potency [10]

S=C(S)NCCNC(=S)S
inactive: outcome [1] | Potency [2] | Potency [3] | Potency [4] | Potency [5] | Potency [6] | Potency [8] | Potency [9] | Potency [10]
active: Potency [11] 31.2 µM | Potency [7] 35 µM

Oc1ccc2c(c1)OCO2
inactive: outcome [1] | Potency [2] | Potency [3] | Potency [4] | Potency [5] | Potency [9]
active: Potency [6] 39.6 µM | Potency [11] 19.9 µM | Potency [7] 9.95 µM | Potency [8] 31.5 µM | Potency [10] 22.3 µM

O=C(Cl)c1c(Cl)cccc1Cl
active: Potency [11] 36 µM
inactive: outcome [1] | Potency [2] | Potency [3] | Potency [4] | Potency [5] | Potency [6] | Potency [8] | Potency [9] | Potency [10]

CC(=O)N(CC(=O)N(C)C)c1ccccc1
inactive: outcome [1] | Potency [2] | Potency [3] | Potency [4] | Potency [5] | Potency [6] | Potency [11] | Potency [8] | Potency [10]

CC(=O)OCCc1ccccc1
inactive: outcome [1] | Potency [2] | Potency [3] | Potency [4] | Potency [5] | Potency [6] | Potency [11] | Potency [8] | Potency [9] | Potency [10]

O=CNc1ccccc1
inactive: outcome [1] | Potency [2] | Potency [3] | Potency [4] | Potency [5] | Potency [6] | Potency [7] | Potency [9] | Potency [10]

NC(N)=N/N=C/c1c(Cl)cccc1Cl
inactive: outcome [1] | Potency [3] | max activation [12] -2.41% | Potency [13] | Potency [14] | Potency [11] | Potency [7] | Potency [10]
active: Potency [2] 29.8 µM | Potency [4] 29.8 µM | Potency [6] 13.8 µM | Potency [8] 15.5 µM

Cn1sccc1=O
inactive: outcome [1] | Potency [3] | Potency [4] | Potency [6] | Potency [9] | Potency [10]
active: Potency [2] 30.6 µM and 43.3 µM | Potency [5] 30.6 µM and 61.1 µM | Potency [7] 31.7 µM and 35.6 µM | Potency [8] 35.6 µM and 31.7 µM

CCCCCCCCC(CO)CCCCCC (stereo not drawn)
active: Potency [11] 31.7 µM | Potency [7] 25.2 µM
inactive: outcome [1] | Potency [2] | Potency [3] | Potency [4] | Potency [5] | Potency [6] | Potency [10]

CCC(=O)OC(C)(C)C1CC=C(C)CC1 (stereo not drawn)
inactive: outcome [1] | Potency [2] | Potency [3] | Potency [4] | Potency [5] | Potency [9]

CN(C)CCCNCCCN
inactive: outcome [1] | Potency [2] | Potency [3] | Potency [4] | Potency [5] | Potency [7] | Potency [10]
active: Potency [6] 70.7 µM | Potency [8] 35.4 µM

O=C(C(=O)c1ccc(Br)cc1)c1ccc(Br)cc1
inactive: caspase activation [1] -0.0549% [at 19 µM] | activity change, negative = cytotoxicity [2] 1.57% [at 19 µM] | caspase-3/7 activation [3] 0.394% [at 19 µM] | activity change, negative = cytotoxicity [4] 2.21% [at 19 µM] | activation [5] 1.54% [at 19 µM] | activity change, negative = inhibition [6] 1.74% [at 23.6 µM] | activity change, negative = inhibition [7] -0.879% [at 23.6 µM] | activity change, negative = inhibition [10] 4.73% [at 23.6 µM]
active: Potency [11] 0.352 µM

O=c1c2ccccc2nnn1CCl
inactive: outcome [1] | Potency [2] | Potency [3] | Potency [4] | Potency [8] | Potency [9]
active: Potency [5] 61.1 µM | Potency [6] 14.2 µM | Potency [7] 71 µM | Potency [10] 11.2 µM

CCCCCCCCCCCCCCCBr
inactive: outcome [1] | Potency [2] | Potency [3] | Potency [4] | Potency [5] | Potency [6] | Potency [11] | Potency [7] | Potency [9] | Potency [10]

CCOC(=O)C1=NN(c2ccccc2)C(=O)C1
active: Potency [7] 71 µM
inactive: outcome [1] | Potency [2] | Potency [3] | Potency [4] | Potency [6] | Potency [11] | Potency [9] | Potency [10]

COCCOCCOCCOCCOC
inactive: outcome [1] | Potency [2] | Potency [3] | Potency [4] | Potency [6] | Potency [11] | Potency [7] | Potency [9] | Potency [10]
active: Potency [8] 35.6 µM

Nc1nc(N)c2nc(CNc3ccc(C(=O)N[C@@H](CCC(=O)O)C(=O)O)cc3)cnc2n1
inactive: outcome [1] | Potency [2] | Potency [3] | Potency [4] | Potency [11] | Potency [7] | Potency [8] | Potency [9] | Potency [10]

CCOc1ccc(NC(=O)CC(C)=O)cc1
active: Potency [6] 35.6 µM | Potency [11] 56.4 µM | Potency [8] 31.7 µM
inactive: outcome [1] | Potency [2] | Potency [3] | Potency [4] | Potency [10]

O=C(O)Cc1sc(-c2ccccc2)nc1-c1ccc(Cl)cc1
inactive: outcome [1] | Potency [2] | Potency [3] | Potency [4] | max activation [12] 0.948% | Potency [13] | Potency [14] | Potency [6] | Potency [11] | Potency [9] | Potency [10]
active: Potency [7] 4.9 µM

CCOc1nc2cccc(C(=O)O)c2n1Cc1ccc(-c2ccccc2-c2nn[nH]n2)cc1
inactive: outcome [1] | Potency [2] | Potency [3] | Potency [4] | max activation [12] -0.587% | Potency [9]

CCCCOc1ccc(CC(=O)NO)cc1
active: Potency [2] 23.7 µM | Potency [6] 15.5 µM | Potency [8] 15.5 µM
inactive: outcome [1] | Potency [3] | Potency [5] | max activation [12] -0.916% | Potency [13] | Potency [14] | Potency [10]

CCCCOC(=O)/C=C\C(=O)OCCCC
active: Potency [11] 3.28 µM | Potency [8] 7.34 µM
inactive: outcome [1] | Potency [2] | Potency [3] | Potency [4] | Potency [6] | Potency [9] | Potency [10]
